From PubChem BioAssay (NCI)
The panel holds about 83,000 compounds, 20% with a hit somewhere; the sample as a whole holds those more often.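 Assay: single dose, 48 h. Readout: percent growth (0 = no net growth; negative = cell death). Active: <10.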 A number with no mark means an inactive call.

Test system: NCI-H322M lung
Experiment: NCI-60 one-dose screen, 48 h (100 = growth as untreated, 0 = no growth, -100 = all killed)
Conditions: 10 µM unless noted

Q: O=c1[nH]c(=O)n(Cc2ccc(F)cc2)cc1F was tested. Which growth did it give?
A: Its growth is 107% [50 µM].

Q: With CC(=O)Nc1ccccc1-c1n[nH]c(=O)[nH]c1=O as the molecule, how does the growth read?
A: Its growth is 105%.

Q: Which growth does the source give for CCOC(=O)c1[nH]c2cc(Cl)ccc2c1[C@@H](C(=O)NC(C)(C)C)N(CC)C(=O)CCCCC#Cc1cccc2c1CN(C1CCC(=O)NC1=O)C2=O (stereo partly drawn) here?
A: Its growth is 13.5%.

Q: For NS(=O)(=O)c1ccc(C(=O)N/N=C(\CS(=O)(=O)c2ccccc2)c2cc3cc(Br)ccc3o2)cc1, which growth is on record?
A: Its growth is 103%.

Q: O=C1Nc2ccc(Cl)cc2/C1=N/N=C(c1ccccc1)c1ccccc1 was tested. Which growth did it give?
A: The growth was 98.1%.

Q: How did the growth turn out when Cc1c(C(=O)Nc2nc(-c3ccccc3)cs2)nnn1-c1cccc2ccccc12 was run?
A: Its growth is 84.6% [50 µM].

Q: With COc1ccc(NS(=O)(=O)c2ccc(-c3cnc(C4CC4)o3)cc2)cc1 as the molecule, how does the growth read?
A: The growth was 91.8%.

Q: For O=c1[nH]c(-c2ccncc2)nc2sc3c(c12)CCCCCC3, which growth is on record?
A: Its growth is 59.4%.

Q: CC(C)OC1=C(Cl)C(=O)c2ccccc2C1=O was tested. Which growth did it give?
A: Its growth is 95%.

Q: With O=c1nc(NO)[nH]c(=O)n1Cc1ccccc1 as the molecule, how does the growth read?
A: The growth was 120%.

Q: With COc1c(O)c2c3c(c1OC)-c1ccccc1CC3N(S(=O)(=O)c1ccc(C)cc1)CC2 (stereo not drawn) as the molecule, how does the growth read?
A: Its growth is 53%.

Q: Fc1c[c-]c(-c2ccccn2)c(F)c1.Fc1c[c-]c(-c2ccccn2)c(F)c1.[Cl][Pt+].[Cl][Pt+].c1ccc([PH+](C[PH+](c2ccccc2)c2ccccc2)c2ccccc2)cc1 was tested. Which growth did it give?
A: Its growth is 66.6%.

Q: O=C(c1ccc2ncc(-c3nc(NC4CC4)ncc3F)n2c1)N1CCOCC1 was tested. Which growth did it give?
A: The growth was 15.4%.
